Experimental findings from PubChem BioAssay (NCATS) are described below.

Assay [1] in a line: Quantitative highthroughput screen to assess conditional lethalithy of NOMO1 cells grown in RPMI1640 with untreated serum (RPMI+s) (AID 1963876).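 For viability: 100% = DMSO wells and 0% = empty wells without cells.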 Note: nearly all actives have a fitted effect of over 35% in size. Note: potency is the fitted concentration of half-maximal effect. The settings on record: NOMO1 AML cells in RPMI+serum, CellTiter-Glo viability, 48 h; series mostly up to 45.8 µM. In short, it runs like this:
(§1)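 Each medium arm—HPLM with 10% dialyzed FBS, or RPMI1640 with 5 mM glucose and 10% untreated or dialyzed FBS—was screened against an 11-point, 3-fold compound titration for 48 h at 37 °C, with CellTiter-Glo luminescence as endpoint.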
For orientation: ATP-based viability assays read luminescence as a measure of living cells.

A short description of assay [2]: Quantitative highthroughput screen to assess conditional lethalithy of P12 Ichikawa cells grown in Human Plasma-Like Medium with dialyzed fetal bovine serum (HPLM+ds) (AID 1963879). Note: nearly all actives have a fitted effect of over 35% in size. Note: potency is the fitted concentration of half-maximal effect. The settings on record: ATP luminescence, 48 h; Potency: viability; series mostly up to 45.8 µM. The gist of the method: as §1
Assay [3] in a line: Quantitative highthroughput screen to assess conditional lethalithy of P12 Ichikawa cells grown in RPMI1640 with untreated serum (RPMI+s) (AID 1963881).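 For viability: 100% = DMSO wells and 0% = empty wells without cells.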 Note: nearly all actives have a fitted effect of over 35% in size. Note: potency is the fitted concentration of half-maximal effect. The following applies: ATP luminescence, 48 h; Potency: viability; series mostly up to 45.8 µM. In short, it runs like this:
as §1

Assay [4] in a line: Quantitative highthroughput screen to assess conditional lethalithy of SEM cells grown in Human Plasma-Like Medium with dialyzed fetal bovine serum (HPLM+ds) (AID 1963882). Note: nearly all actives have a fitted effect of over 35% in size. Note: potency is the fitted concentration of half-maximal effect. The following applies: SEM B-ALL cells in HPLM+ds, CellTiter-Glo viability, 48 h; series mostly up to 45.8 µM. The gist of the method:
as §1

Assay [5] in a line: Quantitative highthroughput screen to assess conditional lethalithy of SEM cells grown in RPMI1640 with unreated serum (RPMI+s) (AID 1963883).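 For viability: 100% = DMSO wells and 0% = empty wells without cells.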 Note: nearly all actives have a fitted effect of over 35% in size. Note: potency is the fitted concentration of half-maximal effect. The settings on record: SEM B-ALL cells, CellTiter-Glo viability, 48 h; series mostly up to 45.8 µM. In short, it runs like this:
as §1

A short description of assay [6]: Quantitative highthroughput screen to assess conditional lethalithy of SEM cells grown in RPMI1640 with dialyzed fetal bovine serum (RPMI+ds) (AID 1963884).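 For viability: 100% = DMSO control wells and 0% = empty wells without cells.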 Note: nearly all actives have a fitted effect of over 35% in size. Note: potency is the fitted concentration of half-maximal effect. The settings on record: SEM B-ALL cells, RPMI+dialyzed FBS, CellTiter-Glo viability, 48 h; series mostly up to 45.8 µM. The gist of the method: as §1
A short description of assay [7]: Cellular viability qHTS for adrenocortical cancer (ACC) cell line NCI-H295R (AID 1963990).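 Note: 0% = DMSO only wells and -100% = full killing with cytotoxic reference compound; nearly all actives have a fitted effect of over 60% in size.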 The following applies: CellTiter-Glo ATP luminescence, 48 h; series mostly up to 46.1 µM. In short, it runs like this: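 CellTiter-Glo ATP luminescence, read 48 h after compound addition, measured viability of NCI-H295R adrenocortical cells grown serum-free with ITS. Final concentrations spanned up to 46 uM. Data normalized to DMSO and doxorubicin, fitted for IC50 and maximal response.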
Background: qHTS replaces the single test concentration by a dilution series.

Assay [8] can be described thus: Quantitative highthroughput screen to assess conditional lethalithy of P12 Ichikawa cells grown in RPMI1640 with dialyzed fetal bovine serum (RPMI+ds) (AID 1963880).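 For viability: 100% = DMSO wells and 0% = empty wells on each plate.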 Note: nearly all actives have a fitted effect of over 35% in size. Note: potency is the fitted concentration of half-maximal effect. The settings on record: ATP luminescence, 48 h; Potency: P12-Ichikawa viability; series mostly up to 45.8 µM. In short, it runs like this:
as §1

A short description of assay [9]: Cellular viability qHTS for adrenocortical cancer (ACC) cell line SW-13 (AID 1963989).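 For activity (max response): cells grown in serum-free medium with ITS supplement; % is set by controls: 0 for no effect and ±100 for the full control effect.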 Note: nearly all actives have a fitted effect of over 65% in size. Note: potency is the fitted concentration of half-maximal effect. The settings on record: SW-13 ACC cells viability, CellTiter-Glo, 48 h; activity (max response): stronger effect = lower value. The gist of the method:
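Viability was read as CellTiter-Glo luminescence after 48 h compound treatment (up to 46 uM final) of SW-13 cells grown serum-free; titration curves were fit with a four-parameter logistic model to give IC50 and efficacy.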

Assay [10] can be described thus: Quantitative highthroughput screen to assess conditional lethalithy of NOMO1 cells grown in RPMI1640 with dialyzed fetal bovine serum (RPMI+ds) (AID 1963877).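 For viability: 100% = DMSO control wells and 0% = empty wells.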 Note: nearly all actives have a fitted effect of over 30% in size. Note: potency is the fitted concentration of half-maximal effect. The settings on record: NOMO1 in RPMI+dialyzed FBS viability, ATP luminescence, 48 h; series mostly up to 45.8 µM. The gist of the method:
as §1

Assay [11] is described as follows: Quantitative highthroughput screen to assess conditional lethalithy of NOMO1 cells grown in Human Plasma-Like Medium with dialyzed fetal bovine serum (HPLM+ds) (AID 1963878). The following applies: NOMO1 AML cells in HPLM+ds, CellTiter-Glo viability, 48 h; series mostly up to 45.8 µM. The gist of the method:
as §1

Results filed as inconclusive are left out. A number with no mark means an inactive call. Activity calls are given as the source filed them. Calls come from the whole dose curve; as a rule, active = well fitted curve in the direction sought with a large enough effect; inconclusive = small, poorly fitted or top-dose-only effect, or another doubt; inactive = no such curve, though single readings can be large; an effect the other way counts as inactive or inconclusive.

Consider `CC(C)(C)NC(=O)[C@H]1CC[C@H]2[C@@H]3CC[C@H]4NC(=O)C=C[C@]4(C)[C@H]3CC[C@]12C`, for which the Potency in assay [1] was 2.35 µM (active); in assay [2], 10.5 µM (active); in assay [3], 11.8 µM (active). Besides, the Potency result in assay [4], in [5], in assay [6] and in assay [7] was “inactive” throughout.
As to `C[C@@]12C[C@@]3(O)O[C@@H](O1)[C@]1(COC(=O)c4ccccc4)[C@@H]3C[C@@]12O[C@@H]1O[C@H](CO)[C@@H](O)[C@H](O)[C@@H]1O`, the Potency result in [1], in assay [8], in assay [3], in assay [4], in [5] and in assay [6] was “inactive” each time.
Take `N#Cc1ccc(NC(=O)Nc2ccccc2Br)c2n[nH]nc12`: the Potency result in assay [1], in assay [8], in assay [3], in [4], in assay [5] and in assay [7] was “inactive” in each case. In addition, in [9], the activity (max response) was -2.82%.
Consider `CN[C@@H](C)C(=O)N[C@H]1CCCC[C@H]2CC[C@@H](C(=O)N[C@@H](c3ccccc3)c3cn(CCCCc4ccc(CCCCn5cc([C@@H](NC(=O)[C@@H]6CC[C@@H]7CCCC[C@H](NC(=O)[C@H](C)NC)C(=O)N76)c6ccccc6)nn5)cc4)nn3)N2C1=O`, for which the Potency entry in [1], in assay [2], in [8], in assay [4] and in [7] was “inactive” throughout. The activity (max response) in assay [9] was -2.95%.
With `CC[C@@H]1C(=O)N(C)c2cnc(Nc3ccc(C(=O)NC4CCN(C)CC4)cc3OC)nc2N1C1CCCC1`, the Potency in assay [1] is 0.0662 µM (active); in [8], 0.0332 µM (active); in assay [3], 0.0332 µM (active); in [4], 0.0372 µM (active); in [6], 0.0469 µM (active); in assay [9], 0.0355 µM (active).
For the molecule `O=C(c1cc(Cc2n[nH]c(=O)c3ccccc23)ccc1F)N1CCN(C(=O)C2CC2)CC1`, the Potency entry in assay [1] and in assay [7] was “inactive” throughout. In addition, the Potency in assay [8] is 20.9 µM (active); in assay [5] it was 6.62 µM (active).
Consider `CN1C(C(=O)Nc2ccccn2)=C(O)c2ccccc2S1(=O)=O`, for which the values for the Potency in assay [1], in [8] and in assay [3] were 11.8 µM (active), 16.6 µM (active) and 14.8 µM (active), respectively. The Potency entry in assay [7] is “inactive”.
In the case of `O=C(O)c1ccc(-c2cc3cccnc3c(-c3ccc4nonc4c3)n2)cc1`, the Potency result in [1], in assay [2] and in assay [3] was “inactive” in each case.
`CCC(=C(c1ccccc1)c1ccc(OCCN(C)C)cc1)c1ccccc1`: the Potency result in assay [1], in assay [2] and in assay [3] was “inactive” each time. Besides, the Potency in assay [4] was 23.5 µM (active).
With `O=c1[nH]c(=O)n([C@H]2C[C@@H](O)[C@@H](CO)O2)cc1F`, the Potency in assay [10] is 0.0148 µM (active); in [2] it was 0.0833 µM (active); in assay [8], 0.0743 µM (active); in assay [4], 0.0235 µM (active); in assay [5] it was 2.35 µM (active).
Turning to `Cc1ccc(NC(=O)Nc2cc(C(F)(F)F)ccc2F)cc1Nc1ccc2c(c1)NC(=O)C2=Cc1ccc[nH]1`, the Potency in assay [10] was 20.9 µM (active); in assay [4], 18.7 µM (active); in assay [5], 18.7 µM (active); in assay [6] it was 16.6 µM (active).
Regarding `COc1cc2c(Nc3ccc(Cl)c(Cl)c3F)ncnc2cc1OCC1C[C@@H]2CN(C)C[C@H]2C1`, the Potency was 4.18 µM (active) in assay [11]; 11.8 µM (active) in [2]; 13.2 µM (active) in assay [3]; 10.5 µM (active) in [4]; 2.64 µM (active) in assay [5]; 11.8 µM (active) in [6].
With `CC[C@H]1OC(=O)[C@H](C)[C@@H](O[C@H]2C[C@@](C)(OC)[C@@H](O)[C@H](C)O2)[C@H](C)[C@@H](O[C@@H]2O[C@@H](C)C[C@H](N(C)C)[C@@H]2O)[C@](C)(O)C[C@@H](C)C(=O)[C@H](C)[C@@H](O)[C@]1(C)O`, the Potency in [11] is 9.35 µM (active); in assay [2] it was 16.6 µM (active); in [5] it was 10.5 µM (active).
Turning to `O=C(O)C[C@H](O)C[C@H](O)C=Cc1c(C2CC2)nc2ccccc2c1-c1ccc(F)cc1`, the Potency in [11] was 20.9 µM (active); in [8], 4.18 µM (active); in assay [3], 3.72 µM (active); in assay [5], 11.8 µM (active).
In the case of `CC(=O)NCC(=O)N1[C@H]2CC[C@H]1c1cc(Nc3ncc(C(F)(F)F)c(NC4CCC4)n3)ccc12`, the Potency in assay [11] is 0.296 µM (active); in [2], 0.132 µM (active); in assay [3], 0.132 µM (active); in assay [4], 0.118 µM (active); in assay [5], 0.105 µM (active); in [6], 0.105 µM (active).
`Cc1cnn(C)c1C(=O)Nc1cc(Nc2ccc3c(C=Cc4ccccn4)n[nH]c3c2)ccc1F`: the Potency in assay [11] is 16.6 µM (active); in [2], 20.9 µM (active); in assay [4], 2.96 µM (active); in assay [5], 3.72 µM (active); in assay [6] it was 2.64 µM (active).
As to `Oc1cc(O)cc(C=Cc2ccc(O)c(O)c2)c1`, the Potency entry in assay [10] was “inactive”. For the same molecule, the Potency in assay [5] was 18.7 µM (active).
